High-throughput results deposited in PubChem BioAssay by National Center for Advancing Translational Sciences (NCATS).
Rows were chosen to be rich in hits. Some 6.1% of all compounds tested hit in one or more screens of this group.
D1 potentiator – Potentiators of Human D1 Dopamine Receptor: qHTS; D(1A) dopamine receptor (Homo sapiens), P21728; HEK293 TREx D1 cells, calcium flux, dopamine EC20 potentiation; potentiation, % at 10 µM; 360,000 tested, 0.036% active; AID 504651, 2011; in the data active = potentiation above about 30%; note: 0% is about no effect
Target sequence (P21728 whole entry, looked up): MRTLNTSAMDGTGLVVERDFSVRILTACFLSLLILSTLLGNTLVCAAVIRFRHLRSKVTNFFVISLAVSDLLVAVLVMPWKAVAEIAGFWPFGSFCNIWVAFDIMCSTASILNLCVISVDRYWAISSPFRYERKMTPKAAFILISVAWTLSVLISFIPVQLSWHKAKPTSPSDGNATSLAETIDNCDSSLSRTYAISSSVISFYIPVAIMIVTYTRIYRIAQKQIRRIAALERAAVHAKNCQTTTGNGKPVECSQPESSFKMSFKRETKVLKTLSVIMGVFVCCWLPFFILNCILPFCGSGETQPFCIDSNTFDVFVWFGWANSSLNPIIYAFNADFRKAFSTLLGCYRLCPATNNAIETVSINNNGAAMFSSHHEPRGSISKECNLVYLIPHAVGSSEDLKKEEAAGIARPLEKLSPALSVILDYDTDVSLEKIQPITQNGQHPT
D3 antag – qHTS of D3 Dopamine Receptor Antagonist: qHTS; max response, negative = inhibition, %; 360,000 tested, 2.5% active; D3R cells, DiscoveRx beta-arrestin luminescence, antagonist mode; active compounds read low; in the data active = max response below about -50%; inconclusive = no clear call, values can overlap the other calls; note: % is set by controls: 0 for no effect and ±100 for the full control effect
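Cells plated overnight at 1500 cells/well, then exposed to library compounds with dopamine controls for 90 minutes at 37 degrees C. DiscoveRx reagent added for 30–60 minutes at room temperature; luminescence read, quantitative HTS format.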
D3 ag – qHTS of D3 Dopamine Receptor Agonist: qHTS | 410,000 tested, 0.58% active | D(3) dopamine receptor (Homo sapiens), P35462 | D3R DiscoveRx beta-arrestin cells, luminescence, 90 min | max activation, % | AID 652048, 2013; in the data active = max activation above about 30%; note: 0% is about no effect
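Agonist-mode cell screen: cells plated at 1500/well and incubated overnight at 37 °C, then exposed to library compounds for 90 min at 37 °C. Detection reagent was added for 30–60 min at room temperature, and luminescence was read.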
D1 ag – Allosteric Agonists of the Human D1 Dopamine Receptor: qHTS. D(1A) dopamine receptor (Homo sapiens), P21728. HEK293 T-REx D1 cells, calcium flux, agonist mode. activation, % at 2 µM. 360,000 tested, 1% active; in the data active = activation above about 30%; note: 0% is about no effect
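Tetracycline-induced HEK293 TREx D1 cells, force-coupled to calcium signalling, were dye-loaded with a no-wash calcium kit. Compound was pin-added after a 10 s baseline. Fluorescence was read kinetically at 1 cycle/s for 180 s, with calcium rises flagged as agonism.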
D1 antagonist – Antagonist of Human D 1 Dopamine Receptor: qHTS | activity change, negative = inhibition, % at 10 µM | HEK293 TREx D1 cells, calcium flux, dopamine EC80; active compounds read low | D(1A) dopamine receptor (Homo sapiens), P21728 | AID 504652, 2011 | 360,000 tested, 3.2% active; in the data active = activity change below about -30%; note: % is set by controls: 0 for no effect and ±100 for the full control effect
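Kinetic fluorescence of a calcium dye serves as the read-out. D1-expressing Hek293 Trex cells, induced overnight at 30 C, are exposed to compound for 180 s before an EC80 dopamine addition, then read 180 s further.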
An asterisk follows results filed as active; ? = inconclusive; . = not tested or not shown.

SMILES	D1 potentiator	D3 antag	D3 ag	D1 ag	D1 antagonist
CCn1cc(C(=O)NCCCOC)c(=O)c2cc(S(=O)(=O)N3CCC(C)CC3)ccc21	2	3	-4	0	-5
OB(O)O	.	.	7	.	.
Cc1cccc(/C=c2\s/c(=C\C(=O)C(C)(C)C)[nH]c2=O)c1	3	-8	-5	1	-13
O=C(O)C1CCN(S(=O)(=O)c2ccc(N3CCCC3C(=O)O)c([N+](=O)[O-])c2)CC1 (centres undefined)	-8	-82*	-20	4	-10
O=C(Nc1ccc(C(=O)N2CCCCC2)cc1)c1nsc2ccccc12	2	.	3	0	-10
CN(C)C(=O)CSc1nnc(CCNC(=O)OC(C)(C)C)o1	-6	-10	1	3	-33*
CCc1ccccc1NC(=O)CCc1c(C)nc(SC)nc1C	-6	-9	2	1	-3
O=[N+]([O-])c1cccc(C2NCC(c3ccccc3Cl)c3c2[nH]c2ccccc32)c1 (centres undefined)	-5	-64*	-12	0	-9
CN(CCNC(=O)c1ccc(/C=N/O)nc1)Cc1ccccc1	-1	-76*	-31	1	5
O=C1C2C(C(=O)N1/N=C/c1ccc(N3CCCCC3)o1)C1C=CC2C12CC2 (centres undefined)	14	-12	2	-1	10
COc1ccccc1Nc1nc2ccc(Cl)cc2nc1-n1nc(C)cc1C	6	.	-13	3	13
COc1ccccc1NC(=O)c1cc(Br)ccc1Cl	-1	4	13	0	-35*
Cc1cccc(NC(=O)COC(=O)Cc2c[nH]c3ccccc23)c1C	0	-14	-3	2	-32*
Oc1ccccc1N1CCN(c2ncnc3scc(-c4ccccc4)c23)CC1	7	106	39*	1	6
COc1ccc2[nH]c(C(=O)Nc3ccc4c(c3)OCO4)cc2c1	0	-16	-1	2	-22
Cc1cccc(OCC(=O)Nc2ccc3nc(C)sc3c2)c1	-10	-2	1	9	-33*
CCOc1cccc(=O)c2c(C)n(CC(=O)c3ccccc3)c(C)c12	0	-9	-1	6	14
O=C(Cc1ccccc1)Nc1ccccc1N1CCCC1	3	-21	-7	1	5
Cc1nc2sc(C(N)=O)c(N)c2c2c1CCCC2	-3	9	3	4	-30*
Cc1ccc2[nH]c3c(NCc4ccccc4)ncnc3c2c1	-8	-6	-12	40*	-51*
O=C(Nc1ccc2c(c1)OCCO2)C(c1ccccc1)n1c(=O)c(-c2ccco2)nc2ccccc21 (centres undefined)	.	0	-8	.	.
Cc1cccc(COC(=O)Nc2ccc(NC(=O)c3ccccc3Cl)cc2)c1	-8	26	-6	9	-56*
CN(C)c1ccc(/C=C2\C(=N)N3N=C(CC(=O)N4CCCCC4)SC3=NC2=O)cc1	1	-3	-8	37*	8
CC(C)CC1C(=O)N(Cc2cn(CC3CCCCC3)nn2)CCS(=O)(=O)N1Cc1ccc(-c2cccc(C#N)c2)cc1 (centres undefined)	.	-23	-14	.	.
Cc1cccc(OCC(=O)Nc2cccc(C(=O)OCc3cc(=O)n4c(C)csc4n3)c2)c1	0	.	11	3	-14
SMILES	D1 potentiator	D3 antag	D3 ag	D1 ag	D1 antagonist
CCCC1C(C(=O)OCC)=C(C)NC(C)=C1C(=O)OCC	-19	-12	2	2	-50*
CN(C)CCNC(=O)C12CC3(C)CC(C)(CC(C)(C3)C1)C2	-2	-52*	7	9	20
CC(=O)Nc1ccc(S(=O)(=O)N2CCN(S(=O)(=O)c3ccc(NC(C)=O)cc3)CC2)cc1	-1	0	8	0	1
CC1CN(CC(O)COC2CCC(C(C)(C)C)CC2)CC(C)O1 (centres undefined)	-4	0	-8	5	4
O=C1CCc2cc(S(=O)(=O)N3CCCC3C(=O)NC3CCCCCCC3)ccc2N1 (centres undefined)	-3	-16	-1	8	2
O=C(N/N=C/c1cccs1)c1ccc2ccccc2c1	-9	-4	0	-1	2
C[C@@H](CN(C)C)CN1c2ccccc2Sc2ccccc21	.	.	-30	.	.
COc1ccc(N2CCN(CCCNC(=O)Cn3c(=O)c4cccn4c4cccnc43)CC2)cc1	2	?	-6	0	26
CCOc1ccc(OCc2ccc(C(=O)N(CC)CC)cc2)cc1	-6	-4	3	16	-42*
O=C(Cc1nnc(-c2nc3ccccc3[nH]2)o1)Nc1cc(C(F)(F)F)ccc1Cl	-7	.	.	3	1
COc1ccc(C(=O)CSc2nc(C(C)(C)C)nc3ccccc23)cc1	-2	64	7	13	2
COc1ccc(NC(=O)CCn2c(=O)c3cccn3c3ccccc32)cc1	7	-24	-19	1	4
O=C(NCCN1CCCCC1)c1cc(COc2c(F)cccc2F)on1	-1	-62*	-28	6	3
COc1ccccc1C(=O)NCCN1CCC(n2c(=O)[nH]c3ccccc32)CC1	.	0	-16	.	.
CCc1ccccc1Nc1nc2ccccc2n2cnnc12	1	.	-15	11	-7
Cc1c(O)ccc2c3c(c(=O)oc12)CCCC3	-2	12	1	1	0
CCOC(=O)C1CCN(C2=NC(=O)/C(=C/c3ccc(Cl)cc3)S2)CC1	-4	-10	2	1	-17
CCOc1ccccc1NC(=O)Cn1c(=O)oc2cc(S(=O)(=O)NCc3ccccc3)ccc21	-3	.	2	2	-39*
c1ccc(CNc2nc(-c3ccccc3)nc3ccccc23)cc1	7	24	-13	2	-2
COc1ccc(C(C)(O)c2nc(/C=C/c3ccccc3)cs2)cc1 (centres undefined)	.	-78*	-12	.	.
COc1ccc(NC(=O)c2c(C)noc2C)cc1S(=O)(=O)N1CCCCC1	.	-12	-5	.	.
CCOC(=O)N1CCN(C2CC(=O)N(c3ccc(C)cc3)C2=O)CC1 (centres undefined)	3	-63*	-11	5	-4
